Experimental data as given in ChEMBL document CHEMBL1201862, “PubChem BioAssay data set” (2004).
The whole screen tested about 58,000 sequences, of which about 4,000 (6.9%) were called active. Cut-off read from the data, not from the text of the source: active = GI50 up to about 1.1 µM and inactive = higher. Not all results are given here. Entries with a potency or affinity are not part of this list.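 A five-concentration, 48-hour dose response in 96-well plates underlies each endpoint, interpolated linearly between surrounding concentrations. GI50 = concentration required for 50% inhibition of growth.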

What follows are substances tested on KM12 (assay: NCI tumour cell line growth inhibition, 48 h).
For “[Bis(aminomethyl)pentamethylenesilane]dichloropaltinum(II), CHEMBL2146202”, the GI50 was 5.56 µM. “[Bis(aminomethyl)tetramethylenesilane]dichloropaltinum(II), CHEMBL2146205” gave a GI50 of 78 µM. In the case of “mu-(1,7-nanodiamine-N,N')bis-(cis-aminedichloroplatimum (II)), CHEMBL2146215”, the GI50 is reported as 97.1 µM. “[Bis(aminomethyl)pentamethylenesilane]tetrachloropaltinum(IV), CHEMBL2146204” was tested, and the GI50 was 4.12 µM. Work on “[Bis(aminomethyl)ethylmethylsilane]tetrachloroplatinum(IV), CHEMBL2146192” yielded a GI50 of 3.89 µM. “[Bis(aminomethyl)diethylsilane]tetrachloroplatinum(IV), CHEMBL2146203” showed a GI50 of 8.85 µM. “[Bis(aminomethyl)dimethylsilane]dichloroplatinum (II), CHEMBL2146201” was tested, and the GI50 was over 100 µM. Work on CISPLATIN, CHEMBL11359 yielded a GI50 of 10 µM. Work on “[Bis(aminomethyl)dimethylsilane]tetrachloroplatinum(IV), CHEMBL2146190” yielded a GI50 of 18.1 µM. For “[Bis(aminomethyl)tetramethylenesilane]tetrachloropaltinum(IV), CHEMBL2146189”, the GI50 was 14.8 µM. “cis-Bis[[(trimethylsilyl)methyl]amino]tetrachloroplatinum(IV), CHEMBL2146191” showed a GI50 of 9.66 µM.
